The campaign covered roughly 39,000 compounds. About 3,300 (8.5%) were called active. This excerpt belongs to a sample that is enriched for actives.
These compounds were tested on HepG2 (assay: cytotoxicity call (relative viability < 0.9)). Conditions: 10 µM.

Compound	cytotoxicity call
O=C([O-])Cc1ccccc1.[Na+]	inactive
N[C@@H](C(=O)O)c1cc(=O)[nH]o1	inactive
NCCNC[C@@H](N)CCCNC(N)=N[N+](=O)[O-].O=CC(F)(F)F	inactive
C[C@@H]1[C@H](O)[C@@H](C)/C=C\C=C/CC\C=C/C=C\C=C/C=C\[C@@H](O[C@@H]2O[C@H](C)[C@@H](O)[C@H](N)[C@@H]2O)C[C@@H]2O[C@](O)(C[C@@H](O)[C@H](O)CC[C@@H](O)C[C@@H](O)C[C@@H](O)CC(=O)O[C@H]1C)C[C@H](O)[C@H]2C(=O)O	inactive
C#CCO[C@H]1CN2CCC1CC2	inactive
C[C@H](O)[C@]12[C@@H]3CC=C[C@H]1N2CC3 (stereo partly specified)	inactive
CC(C)[C@@H](Br)C(=O)NC(N)=O	inactive
NCC(=O)Nc1ccc(Br)cc1C(=O)c1ccccc1	inactive
COc1cc2c3cc1Oc1c(OC)c(OC)cc4c1[C@@H](Cc1cccc(c1)Oc1ccc(c(O)c1)C[C@@H]3N(C)CC2)N(C)CC4	inactive
Nc1nc(N)nc(NC2CC2)n1	inactive
C[C@H](CO)N1C[C@H](C)[C@@H](CN(C)C(=O)Oc2ccccc2)OCc2ccccc2-c2c(n(C)c3ccccc23)C1=O	inactive
CC(C)(C)c1o[nH]c(=O)c1C[C@@H](N)C(=O)O	inactive
CC(C)[C@H]1CN2CCC[C@H]2[C@@]2(O)O[C@](CC(=O)[C@@H]3C=C4c5cccc6[nH]cc(c56)C[C@H]4N(C)C3)(C(C)C)C(=O)N12	inactive
Cc1cccc([C@H](CN)N(C)C)c1	inactive
Cc1ccc2cc3c(ccc4ccccc43)c3c2c1CC3	active
NC1(c2ccc(F)cc2)CCC1	inactive
CC(=O)N[C@@H]1[C@H](O[C@@H]2O[C@H](C[C@@H](O)[C@H]3O[C@@H](n4ccc(=O)[nH]c4=O)[C@H](O)[C@@H]3O)[C@H](O)[C@H](O)[C@H]2NC(=O)/C=C/CCCCCCCCC(C)C)O[C@@H](CO)[C@H](O)[C@H]1O	active
CC(C)c1ccc2c(c1O)CCC1C3=C(CCC21C)C(=O)OC3 (stereo unspecified)	inactive
CN(C)C(=O)N[C@H]1CN[C@H]2CCCO[C@H]21	inactive
CC(=O)Nc1ccc(Cl)cc1C	inactive
COCCN1[C@@H]2CC[C@H]1CN(c1ncccn1)C2	inactive
C[C@@H]1CC[C@@]2(OC1)O[C@H]1C[C@H]3[C@@H]4CC=C5C[C@@H](O[C@@H]6O[C@H](CO)[C@@H](O[C@@H]7O[C@@H](C)[C@H](O)[C@@H](O)[C@H]7O)[C@H](O)[C@H]6O[C@@H]6O[C@@H](C)[C@H](O)[C@@H](O)[C@H]6O)CC[C@]5(C)[C@H]4CC[C@]3(C)[C@H]1[C@@H]2C	active
COC(=O)[C@H]1[C@H](CO)[C@H]2Cn3c(ccc(C4=CCCC4)c3=O)[C@@H]1N2S(=O)(=O)c1cn(C)cn1	inactive

Compound	cytotoxicity call
O[C@H]1CNC[C@@H]1N1CCCCC1	inactive
CN(C)C(=O)[C@H]1CCC2(CCNCC2)CO1	inactive
C=C(C)c1cc2cc(C(C)=O)c(O)cc2o1	active
CC1(C)NN1CCCN1NC1(C)C (stereo unspecified)	inactive
CCC1(C2=NCCN2)Cc2ccccc2O1.Cl (stereo unspecified)	inactive
COc1cc2c(cc1OC)C(C)NCC2 (stereo unspecified)	inactive
CN1C(=O)/C(=C/c2cn(CC(=O)N3CCOCC3)c3ccccc23)C(=O)NC1=S	inactive
c1ccc2c(c1)[nH]c1cnccc12	inactive
[N-]=[N+]=NCc1ccccc1C[C@@]1(C(=O)NCCN2CCOCC2)N=C(c2ccc(OCCCO)cc2)O[C@@H]1c1ccccc1N=[N+]=[N-]	active
O=C1CC2(CCNCC2)CN1	inactive
OC[C@H]1O[C@@H](Oc2c[nH]c3ccc(Br)c(Cl)c23)[C@H](O)[C@@H](O)[C@H]1O	inactive
COc1cc2c(cc1OC)C1CC(=O)C(CC(C)C)CN1CC2 (stereo unspecified)	active
Cc1cc2c(C(C)C)c(O)c(O)c(C=O)c2c(O)c1-c1c(C)cc2c(C(C)C)c(O)c(O)c(C=O)c2c1O [listing 1 of 2 here]	inactive
NC1Cc2ccccc2C1	inactive
C[C@@H]1O[C@@H](O[C@H]2CC[C@]3(C=O)[C@H]4CC[C@]5(C)[C@@H](C6=CC(=O)OC6)CC[C@]5(O)[C@@H]4CC[C@]3(O)C2)[C@H](O)[C@H](O)[C@H]1O	active
Cn1cnc(CCN)c1	inactive
C=CCC1(O)CCC2C3CCC4=CCCCC4C3CCC21C (stereo unspecified)	inactive
CN1C[C@@H](C(=O)O)CN2CCN(C(=O)c3ccncc3F)C[C@@H]2C1	inactive
O=C(O)CC[N+](=O)[O-]	inactive
CNCC(O)c1ccc(O)cc1.CNCC(O)c1ccc(O)cc1.O=C(O)C(O)C(O)C(=O)O (stereo unspecified)	inactive
CCCC(=O)c1c(O)[nH]c(=O)[nH]c1=O	inactive
N[C@H]1CCCN(Cc2cccnc2)C1	inactive
COC(C)(C)CCCC(C)CC=CC(C)=CC(=O)OC(C)C (stereo unspecified)	inactive

Compound	cytotoxicity call
c1cc2c(c(N3CCNCC3)c1)OCCO2	inactive
c1nc(N2CCN3CCC[C@H]3C2)c2[nH]cnc2n1	inactive
Cc1ccc(OC(=O)N(C)C[C@@H]2OCc3ccccc3-c3c(n(C)c4ccccc34)C(=O)N([C@@H](C)CO)C[C@H]2C)cc1	inactive
NCCc1ccc(O)cc1 [listing 1 of 2 here]	inactive
CCCCCC1C(=O)OC(C)C(NC(=O)c2cccc(NC=O)c2O)C(=O)OC(C)C1OC(=O)CC(C)C (stereo unspecified) [ANTIMYCIN A (A1 shown) ]	active
NCCc1ccc(O)cc1 [listing 2 of 2 here]	inactive
CCN1CCN(c2nc([N+](=O)[O-])nn2C)CC1	inactive
N[C@@]1(C(=O)O)CC[C@H](C(=O)O)C1.N[C@]1(C(=O)O)CC[C@@H](C(=O)O)C1	inactive
C[C@H]1CN([C@@H](C)CO)C(=O)CCCn2cc(nn2)CO[C@@H]1CN(C)C(=O)Oc1ccc2ccccc2c1	inactive
CN1CCc2cc([C@H](CN)N(C)C)ccc21	inactive
C[C@H](CO)N1C[C@H](C)[C@H](CN(C)C(=O)Oc2cccc3ccccc23)OCc2cn(nn2)CCCC1=O	inactive
CCCCCCCCCc1ccc(O)cc1	active
CN(C)C(=O)Oc1ccc[n+](C)c1	inactive
CC(=O)Oc1ccc(C=Cc2cc(OC(C)=O)cc(OC(C)=O)c2)cc1	inactive
NCCc1c[nH]c2ccc(C(N)=O)cc12	inactive
Nc1ncccc1CN1CC[C@]2(CC(=O)NC2=O)C1	inactive
O=S1(=O)COC2(CNC2)CN1	inactive
N/N=C(/N)NO	inactive
CC(=O)Nc1cc([As](=O)(O)O)ccc1O	inactive
Oc1ccc(N2CCNCC2)cc1	inactive
Cc1cc2c(C(C)C)c(O)c(O)c(C=O)c2c(O)c1-c1c(C)cc2c(C(C)C)c(O)c(O)c(C=O)c2c1O [listing 2 of 2 here]	active
COc1cc2c(c(OC)c1OC)-c1ccc(O)c(=O)cc1C(NC(C)=O)CC2 (stereo unspecified)	inactive
C=CCC1(O)CCC2C3CCC4=CC(=O)CCC4=C3C=CC21C (stereo unspecified)	inactive

Compound	cytotoxicity call
[N-]=[N+]=Nc1ccccc1C[C@@]1(C(=O)NCc2ccccc2)N=C(c2ccc(OCCCO)cc2)O[C@@H]1c1ccccc1N=[N+]=[N-]	inactive
NCCc1cccs1	inactive
CC(C)(CN)CNc1ccc([N+](=O)[O-])c2cccnc12	active
O=c1[nH]c2ccccc2n1C1CCN(Cc2ccc(-c3nc4cc5[nH]cnc5cc4nc3-c3ccccc3)cc2)CC1	active
OCC[N+]12CN3CN(CN(C3)C1)C2	inactive
C[N+]1(C)C2CC(OC(=O)C(CO)c3ccccc3)CC1C1OC12.[Br-] (stereo unspecified)	inactive
OC[C@@H]1[C@@H](O)[C@H](O)[C@H]2[C@@H](O)CCN21	inactive
CN1C[C@H]2CON[C@@H]2C1	inactive
Cl.NCCc1ccccc1	inactive
ClC(Cl)=C(c1ccc(Cl)cc1)c1ccc(Cl)cc1	inactive
CCCNC(=O)C1=NO[C@]2(CCNC2)C1	inactive
C[C@H]1O[C@H](n2cnc3c(N)ncnc32)C[C@H]1O	inactive
CN1CCN(C(=O)[C@H]2C[C@H]3CN(c4ncccn4)C[C@@H]3N2C)CC1	inactive
C1CCNCC1	inactive
O=C1C=CC(=O)c2c(O)cccc21	active
CC1=CC(=O)c2c(O)cccc2C1=O	active
COc1cc2c(cc1OC)C13CCN4CC5=CCOC6CC(=O)N2C1C6C5CC43 (stereo unspecified)	inactive
CC(=O)O[C@H]1C(=O)[C@]2(C)[C@@H](O)C[C@H]3OC[C@@]3(OC(C)=O)[C@@H]2[C@H](OC(=O)c2ccccc2)[C@]2(O)C[C@H](O)C(C)=C1C2(C)C	active
COc1ccc(OC(=O)N(C)C[C@@H]2OCc3ccccc3-c3c(n(C)c4ccccc34)C(=O)N([C@H](C)CO)C[C@H]2C)cc1	inactive
CN1CCCN(Cc2ccc(CN)cc2)CC1	inactive
CC(=O)[O][Cd][O]C(C)=O	inactive
CN(C)C(=O)[C@]1(Cc2ccccc2CN=[N+]=[N-])N=C(c2ccc(OCCCO)cc2)O[C@@H]1c1ccccc1N=[N+]=[N-]	inactive
O=C(NC[C@H]1CC[C@]2(CNCCOC2)O1)c1ccnnc1	inactive

Compound	cytotoxicity call
COc1cc2c(c(OC)c1OC)-c1ccc(O)c(=O)cc1[C@H](N)CC2	inactive
CC(C)(C)[C@]1(O)C[C@@H]2OC(=O)C[C@@]23C(=O)O[C@@H]2OC(=O)[C@H](O)[C@]213	inactive
CN(C)C(=O)CN1C[C@H]2CON[C@@H]2C1	inactive
O=C1CCCC2C3CC(CN12)C1CCCCN1C3.[O-][Cl+3]([O-])([O-])O (stereo unspecified)	inactive
O=C(c1ccco1)N1C[C@H]2CN[C@@H](C2)C1	inactive
COc1ccc([C@H]2CC(=O)N3CCNC[C@@H]23)cc1	inactive
CN[C@@H]1[C@@H](O)[C@@H](O[C@@H]2[C@H](O)[C@@H](O[C@H]3O[C@H]([C@@H](C)O)[C@@H](O)[C@H](O)[C@H]3N)[C@H](N)C[C@@H]2N)OC[C@]1(C)O	inactive
CC(C)C[C@@H](N)C1(c2ccc(Cl)cc2)CCC1	inactive
O=C1C=C2C=CC3CC2(O1)C1CCCCN31 (stereo unspecified)	active
COC(=O)C[C@@H](CN)c1ccc(Cl)cc1	inactive
O=C(O)C(Cl)Cl.[NaH]	inactive
O=[N+]([O-])O[C@@H]1CO[C@H]2[C@@H]1OC[C@@H]2O	inactive
Nc1nc(=O)c2ncn([C@H]3O[C@@H](COP(=O)(O)OP(O)(O)=S)[C@H](O)[C@@H]3O)c2[nH]1	inactive
CN(C)C1=NC(=O)C2(CCNCC2)N1	inactive
Cc1ccc2c(CCN)c(C)n(C)c2c1	active
Cc1nc(N2CCN(C)CC2)ccc1N	inactive
COc1cc(OC)c(OC)cc1C=O	active
C[C@@H]1CN([C@H](C)CO)C(=O)CCCn2nncc2CO[C@H]1CN(C)C(=O)Oc1cccc2ccccc12	inactive
CN[C@@H]1[C@@H](O)[C@@H](O[C@@H]2[C@@H](O)[C@H](O[C@H]3O[C@H](CN)CC[C@H]3N)[C@@H](N)C[C@H]2N)OC[C@]1(C)O.CN[C@@H]1[C@@H](O)[C@@H](O[C@@H]2[C@@H](O)[C@H](O[C@H]3O[C@H]([C@@H](C)N)CC[C@H]3N)[C@@H](N)C[C@H]2N)OC[C@]1(C)O.CN[C@@H]1[C@@H](O)[C@@H](O[C@@H]2[C@@H](O)[C@H](O[C@H]3O[C@H]([C@@H](C)NC)CC[C@H]3N)[C@@H](N)C[C@H]2N)OC[C@]1(C)O	inactive

Source: the antibiotic and cytotoxicity screens of Wong et al. (2023)
